# Screening data deposited in PubChem BioAssay by several laboratories.
# 3CLpro inhibitor: SARS-CoV 3CLpro protease inhibition; P0C6X7; 290,000 tested, 0.14% active; inhibition, % at 6 µM; recombinant SARS-CoV 3CLpro, quenched FRET peptide cleavage; in the data active = inhibition above about 12%
# PrPC TRFRET: cell surface PrPC inhibition, primary TR-FRET screen. P04156. inhibition, % at 13.8 µM. 370,000 tested, 0.43% active. TR-FRET read-out; in the data active = inhibition above about 24%
# BH1578 lux ind: quorum light induction in luxS cqsA deficient V. cholerae | V. cholerae BH1578 lux reporter, luminescence, 6 h | activation, % at 18.7 µM | 350,000 tested, 0.16% active | AID 588436; in the data active = activation mostly above about 9.7%, no sharp cut-off
# GDH-TPI counter-1: inhibits GDH-TPI coupling enzymes, artifact for Mtb FBA screen; GDH-TPI coupled enzyme counterscreen, NADH absorbance; inhibition, % at 4.8 µM; 360,000 tested, 1.2% active; AID 588335; in the data active = inhibition above about 30%
# FBA Mtb inh: inhibitors of M. tuberculosis fructose-bisphosphate aldolase; P9WQA3; purified M. tuberculosis FBA, fluorescence read-out; inhibition, % at 1 µM; 360,000 tested, 2.3% active; AID 588726
# Target sequence (P9WQA3 whole entry, looked up): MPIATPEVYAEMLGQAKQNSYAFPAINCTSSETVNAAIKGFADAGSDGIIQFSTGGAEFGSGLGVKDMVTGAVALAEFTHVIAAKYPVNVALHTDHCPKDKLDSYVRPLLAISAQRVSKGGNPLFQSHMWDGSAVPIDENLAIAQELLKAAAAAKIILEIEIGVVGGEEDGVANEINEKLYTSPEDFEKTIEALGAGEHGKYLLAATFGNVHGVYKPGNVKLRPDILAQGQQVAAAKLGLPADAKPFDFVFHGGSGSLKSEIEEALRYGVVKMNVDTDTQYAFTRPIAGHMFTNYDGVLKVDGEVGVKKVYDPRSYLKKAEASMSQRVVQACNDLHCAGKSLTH
# Mtb FBA inh conf: Mtb FBA inhibition, confirmed | shares compounds with FBA Mtb inh | purified M. tuberculosis FBA, fluorescence read-out | inhibition, % at 1 µM | 5,600 tested, 78% active
# GDH-TPI counter-2: inhibits GDH-TPI coupling enzymes, flagging Mtb FBA hits; 5,600 tested, 81% active; AID 652141; shares compounds with FBA Mtb inh; inhibition, % at 1 µM; GDH-TPI coupled enzyme counterscreen, fluorescence; in the data active = inhibition above about 10%
# Hits are given with their value; . = inactive; / = not tested or not shown; + = active, no number. Most compounds without a hit are left out; they make up all but 3.9% or so of the library. Rule as the data show it, unless noted: active = inhibition above about 27%; inactive = the rest.
SMILES,3CLpro inhibitor,PrPC TRFRET,BH1578 lux ind,GDH-TPI counter-1,FBA Mtb inh,Mtb FBA inh conf,GDH-TPI counter-2
O=C(N/N=C/c1ccc2c(c1)OCO2)c1cccc(NC(=O)c2ccccc2Cl)c1,.,.,.,.,.,/,/
Cc1cc(C)c2c(N)c3cccc(C)c3nc2n1,.,.,.,.,65.5,133.2,110.9
Cc1cc(S(=O)(=O)NCc2ccc3c(c2)OCO3)ccc1F,.,.,.,.,87,74,96
COC(=O)CC#N,/,.,.,.,.,/,/
COc1cc(OC)cc(C(C)c2ccc(-c3ccccc3)cc2)c1 (centres undefined),/,.,/,/,/,/,/
Cc1ccc2c(c1)[nH]c1c(=O)n(CCN3CCCCC3)cnc12,.,.,.,.,.,/,/
O=C(Nc1ccc(Cl)c(Cl)c1)OCCNC(=O)c1ccncc1,.,.,.,.,.,/,/
C/C=C(/C)C(=O)O[C@@H]1Cc2c(ccc3ccc(=O)oc23)OC1(C)C,/,.,.,.,45,68,42
N#Cc1nc(-c2ccco2)oc1NCCc1ccccc1,.,.,.,.,41,49,40
CCCC(=O)Nc1nnc(-c2ccc3c(c2)OCO3)s1,.,.,.,.,38,115,103
COc1cc(/C=N/NC(=O)C2=NNC(=O)C2C)ccc1O (centres undefined),.,.,.,.,.,/,/
CC1CCC(=C(C#N)C(=O)Nc2cccc(Cl)c2)CC1 (centres undefined),.,.,.,.,.,/,/
Cc1ncc(CO)c(/C=N/NC(=O)c2ccc(O)cc2)c1O,.,.,.,.,.,/,/
CCNc1nc(NC(C)C)nc(OCC)n1,.,.,.,.,.,/,/
Cc1cc(OCC(=O)NCCCn2ccnc2)c2c(C)cc(=O)oc2c1,.,.,.,.,78,108,74
CC(C)CCN(C(=O)COc1ccc(C#N)cc1)c1c(N)n(Cc2ccccc2)c(=O)[nH]c1=O,.,/,/,/,/,/,/
COc1ccc(CN2C(=O)C(CC(=O)NC3CCCC3)CC(C(=O)N(C)C)=C2C)cc1 (centres undefined),/,.,.,.,.,/,/
O=C(Nc1ccc(Cl)cc1)c1cc2c(cc1O)[nH]c1ccccc12,.,.,.,.,107,83,71
CCOC(=O)C1=C(COC(=O)C2CC(=O)N(c3ccc(C)cc3)C2)NC(=O)NC1C (centres undefined),/,.,.,.,65,138,89
CC(=O)CC[C@H]1CC[C@]2(CCCN(C(=O)c3ccccc3)C2)O1,/,.,/,/,/,/,/
CCC(C)NC(=O)CCC(=O)Nc1ccc2nc(N3CC(C)CC(C)C3)cc(C)c2c1 (centres undefined),.,.,.,.,.,/,/
CC(C)c1nc2oc3c(NCCO)ncnc3c2c2c1COC(C)(C)C2,.,.,.,.,87.6,129.1,99.4
Cn1cc(-c2ccc(Cl)cc2)cc(C#N)c1=O,.,.,.,.,56,.,17
CCCc1nc2ccc(C)cn2c1Cc1cccc(F)c1,/,.,/,/,28,43,31
Clc1ccc(CNc2cnccn2)cc1Cl,.,.,.,.,61.2,.,.
SMILES,3CLpro inhibitor,PrPC TRFRET,BH1578 lux ind,GDH-TPI counter-1,FBA Mtb inh,Mtb FBA inh conf,GDH-TPI counter-2
Cc1cc(N2CCC(C)CC2)nc2ccccc12,/,.,/,/,/,/,/
CCc1nc2c(OCCn3cccc3)cccn2c1N(C)C(=O)C1CC1,/,.,.,.,.,/,/
OC[C@@H]1[C@@H](c2ccc(F)cc2)C(c2cccc(Cl)c2)=NN1c1ccccc1,/,.,.,.,42,41,36
Cc1cc(F)ccc1C(O)c1ncc(-c2ccc3ccccc3c2)[nH]1 (centres undefined),/,.,.,.,.,/,/
NC(=S)N/N=C/c1ccc2cccc(OCc3ccccc3)c2n1,.,.,.,.,40.1,47.0,36.8
CCOC(=O)c1cc(-c2ccc(OC)cc2)nc2c1c(C)nn2CCC#N,.,.,.,31.4,31.3,76.3,59.9
CC(=O)N1N=C(c2ccc(C(C)(C)C)cc2)OC1(C)C,.,.,.,.,.,/,/
COc1ccccc1/C=C/C(=O)NNC(=O)c1cccs1,.,.,.,.,.,/,/
Cc1cc2nc(-c3cccnc3SCC(=O)NCc3ccco3)[nH]c2cc1C,.,.,.,.,40.5,.,.
COC(=O)c1oc(-c2ccccc2)nc1C,.,.,.,.,.,/,/
O=c1[nH]c2cc3c(cc2cc1CN(Cc1cccnc1)Cc1nnnn1Cc1ccco1)OCCO3,.,.,.,.,34.1,.,.
CCCCN1C(=O)c2ccccc2NC1c1ccc(OC)c(COc2ccc(NC(C)=O)cc2)c1 (centres undefined),/,.,/,/,/,/,/
CC(=O)NC(=S)Nc1ccc(NC(=O)COc2ccc(C(C)C)cc2)cc1,.,.,.,.,.,/,/
Cc1ccc2nc(-c3ccc(C#N)cc3)c(Cc3ccccn3)n2c1,/,.,/,/,60.9,146.5,93.8
COC(=O)[C@]12C[C@H](CC(=O)NCc3ccccc3)C(=O)N(Cc3ccccc3)C1=C[C@H](C(C)(C)C)O[C@@H]2C,/,.,/,/,/,/,/
CCC(C)Sc1cc(-c2nc3ccccn3c2NC2CCCCC2)ccc1OC (centres undefined),/,.,.,.,34,87,78
CC[C@@H](C)[C@H](NC(=O)Cc1c(C)c2cc3c(C)coc3c(C)c2oc1=O)C(=O)O,.,.,.,.,.,/,/
CCC(c1nnnn1C(C)(C)C)N1CCN(C/C=C/c2ccccc2)CC1 (centres undefined),/,.,/,/,.,/,/
O=c1[nH]c2cc3c(cc2cc1CN(Cc1cccs1)Cc1nnnn1Cc1ccco1)OCCO3,.,.,.,.,35.1,83.6,77.6
Cc1cccc(-c2nc3ccc(C(=O)N4CCC5(CC4)OCCO5)cc3nc2-c2cccc(C)c2)c1,.,.,.,.,42.5,117.2,78.6
COc1ccc(-n2nnc3c(=O)n(CC(=O)Nc4cc(C)on4)cnc32)cc1OC,.,.,.,.,.,/,/
CC(C)C(=O)Nc1c2c(nc3ccccc13)N(C)CC2,.,.,.,.,74,+,+
Cc1c(OCC(=O)NCCCN2CCCC2=O)ccc2c3c(c(=O)oc12)CCCC3,.,.,.,.,29,+,+
CCCCc1cc(=O)oc2cc(C)cc(OCC(=O)NCC3CCC(C(=O)O)CC3)c12 (centres undefined),.,.,.,.,67.0,.,.
Cc1nnsc1-c1nc2ccccc2[nH]1,.,.,.,.,81,.,.
O=C1CCN(Cc2ccccc2)C(=S)N1,/,.,.,.,.,/,/
